Assay outcomes as filed in PubChem.
This is a sample that favours compounds with a hit; in the whole collection about 9.2% have one here.
FLuc modulator: counter-screen for miR-21 project: firefly luciferase inhibitors or activators; P08659; purified FLuc, Km substrates, luminescence inhibition; Potency, µM (top dose mostly 57.5 µM), for the others: top-dose activity change, negative = inhibition, hits mostly inhibitors; hit rate 6.9% among 360,000; AID 588342;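 also: plate controls were vehicle for no effect and reference inhibitor for full effect; nearly all actives have a fitted effect of over 55% in size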
Target sequence (P08659 whole entry, looked up): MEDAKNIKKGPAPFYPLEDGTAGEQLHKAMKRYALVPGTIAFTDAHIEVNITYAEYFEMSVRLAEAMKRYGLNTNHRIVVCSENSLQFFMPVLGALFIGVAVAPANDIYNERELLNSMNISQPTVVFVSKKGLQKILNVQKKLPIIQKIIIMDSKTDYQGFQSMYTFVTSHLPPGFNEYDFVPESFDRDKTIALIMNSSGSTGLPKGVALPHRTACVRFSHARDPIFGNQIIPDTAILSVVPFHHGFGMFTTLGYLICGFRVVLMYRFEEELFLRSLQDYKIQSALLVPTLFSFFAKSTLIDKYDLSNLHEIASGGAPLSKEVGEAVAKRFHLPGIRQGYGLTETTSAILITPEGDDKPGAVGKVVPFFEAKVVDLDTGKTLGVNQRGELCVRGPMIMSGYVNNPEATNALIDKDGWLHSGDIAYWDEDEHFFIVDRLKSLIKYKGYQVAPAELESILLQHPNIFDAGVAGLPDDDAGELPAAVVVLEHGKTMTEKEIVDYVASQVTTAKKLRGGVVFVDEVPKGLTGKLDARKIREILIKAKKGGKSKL
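Purified P. pyralis luciferase (10nM final) with 10uM D-luciferin and 10uM ATP (Km levels) in 50mM Tris acetate pH 7.5, 10mM Mg acetate, 0.01% Tween-20, 0.05% BSA; qHTS 6-point titration, ~60 µM downward; luminescence read.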
ELG1 genotox: induces genotoxicity in HEK293T cells with luciferase-tagged ELG1; Potency, µM (top dose mostly 46 µM), without a hit: at the highest dose activity change, positive = activation, usual class: activators; HEK293T ELG1-luciferase reporter, luminescence, 16 h; hit rate 1.3% among 330,000; AID 504466; also: % of control where 0% means no effect; nearly all actives have a fitted effect of over 60% in size
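DMSO vehicle served as control against compound-treated ELG1-luciferase HEK293T cells; exposure lasted 16 hr at 37 °C and 5% CO2, followed by ONE-Glo luminescence detection after 30 min.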
SMN2 splice up: SMN2 splice variant enhancement; HEK293 SMN2-luciferase splicing reporter, luminescence, 30-36 h; Potency, µM (highest dose often 46.1 µM), for the others: at the highest dose activity change, positive = activation, actives largely listed as activators; hit rate 2.8% among 210,000; AID 1458; also: % of control where 0% means no effect; nearly all actives have a fitted effect of over 55% in size
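HEK293 cells carry an SMN2 […]–luciferase reporter in which exon 7 inclusion puts luciferase in frame. Cells were plated 10-12 h before compound addition, then incubated 30-36 h at 37C. ONE-Glo luminescence was read; sodium butyrate at 4.5 mM final served as control.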
Rab9 prom act: Rab9 promoter activation; Huh7 Rab9 promoter-luciferase reporter, luminescence, 24 h; Potency, µM (titrated, usually from 9.22 µM), for the others: top-dose activation, negative = inhibition, usual class: activators; hit rate 2.8% among 320,000; also: % of control where 0% means no effect; nearly all actives have a fitted effect of over 60% in size
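Rab9 promoter-driven luciferase in stably transfected Huh7 cells; 1500 cells/well rested 2 h, exposed to compound in DMSO for 24 h at 37 °C, 5% CO2. Luminescence read 10 min after adding luciferase reagent at ambient temperature.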
NPC1 promoter act: activators of NPC1 promoter; Potency, µM (titrated, usually from 9.22 µM), for inactives: at the top dose activation, most hits filed as activators; Huh7 NPC1 promoter luciferase reporter, 24 h; hit rate 2.4% among 320,000; also: % of control where 0% means no effect; nearly all actives have a fitted effect of over 60% in size
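Luciferase expression driven by the NPC1 promoter was measured in stably transfected Huh7 cells after a 24 h compound incubation, using a luciferase reagent and a luminescence read.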
ELG1 repair inh: blocks ELG1-dependent DNA repair in HEK293T cells | HEK293T ELG1-luciferase reporter, luminescence, 16 h; DNA damage induced by 5-fluorouridine | Potency, µM (titrated, usually from 46.1 µM), without a hit: at the highest dose activity change, negative = inhibition, usual class: inhibitors | hit rate 2.3% among 330,000 | AID 504467; also: % is scaled to controls: 0 for no effect and ±100 for the full control effect; nearly all actives have a fitted effect of over 55% in size
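Reporter activity after DNA damage by 5-fluorouridine is monitored. Compound-treated cells incubate 16 hr at 37 °C, then ONE-Glo is added for 30 min before luminescence reading.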
* hit, by the source's call; ? = inconclusive; . = not tested or not shown; [ ] = another dose, or the depositor's remark. Calls follow the shape of the dose curve; as a rule, active = well fitted curve in the direction sought with a large enough effect; inconclusive = small, poorly fitted or top-dose-only effect, or another doubt; inactive = no such curve, though single readings can be large; an effect the other way counts as inactive or inconclusive. Potency is read from the fitted curve at half-maximal effect.

SMILES	FLuc modulator	ELG1 genotox	SMN2 splice up	Rab9 prom act	NPC1 promoter act	ELG1 repair inh
COc1ccccc1C(=O)COC(=O)CN1C(=O)C2CC=CCC2C1=O (stereo not given)	0.4%	-1.4%	.	2.8%	-6.2%	?
Cc1onc(-c2ccccc2)c1C(=O)NC(=S)NNC(=O)c1ccncc1	-0.4%	-1.2%	6.0%	-4.6%	0.1%	-0.2%
Cc1c(-c2ccccn2)c(=O)[nH]n1-c1ccc(F)cc1	3.01µM*	?	5.62µM*	0.501µM*	3.55µM*	?
Cc1cccc(/C=C2\CCC(=C3SCCCS3)C2=O)c1	0.0849µM*	?	?	0.0891µM*	0.316µM*	?
CS(=O)(=O)N1CCN(c2ccccc2NC(=O)c2ccc3ccccc3c2)CC1	-14.6%	-5.0%	-1.9%	1.2%	1.3%	11.6µM*
COC(=O)C1(CCSC)NC(c2ccc(O)c(OC)c2)C2C(=O)N(c3ccc(C)cc3)C(=O)C21 (stereo not given)	4.7%	-3.7%	.	-15.7%	1.2%	-17.7%
O=C(N/N=C/c1ccc2cccnc2c1)c1ccco1	6.01µM*	2.06µM*	.	0.891µM*	1.41µM*	?
COc1ccc(-c2ccc(S(=O)(=O)n3nc(OC(=O)c4cccs4)cc3N)cc2)cc1	-4.7%	-2.1%	.	13.9%	-0.8%	8.3%
CCOc1ccc(N/C=C/C(=O)c2ccc(OC)c(OC)c2)cc1	3.01µM*	18.3µM*	.	4.47µM*	3.16µM*	?
O=C(NC(=S)Nc1cccc2[nH]ncc12)c1ccccc1	?	-4.4%	?	2.51µM*	3.16µM*	-2.9%
COc1cccc(NC(=O)c2ccccc2F)c1	6.01µM*	4.61µM*	.	3.55µM*	3.98µM*	?
Cc1cnc(=O)[nH]c1SCc1ccc([N+](=O)[O-])cc1	8.0%	-1.7%	.	2.6%	-8.4%	0.7%
O=C(COC(=O)CCc1ccc(S(=O)(=O)N2CCOCC2)cc1)NC(=O)NC1CCCCC1	3.5%	0.7%	11.9%	1.5%	-3.6%	5.7%
COc1cc(/C=N\Nc2nc3ccccc3[nH]2)cc(OC)c1OC	10.7µM*	-2.2%	-23.5%	-6.2%	-2.5%	-2.3%
COc1cccc(C(=O)Cn2c(Br)nc3c2c(=O)n(C)c(=O)n3C)c1	7.1%	-0.9%	-35.9%	-6.2%	-2.5%	?
O=C1CC2c3ccccc3C1C1C(=O)N(CCO)C(=O)C21 (stereo not given)	-0.6%	1.6%	.	-4.7%	-3.5%	?
CCc1noc(C)c1C(=O)Nc1nc2ccc(S(C)(=O)=O)cc2s1	2.39µM*	14.8%	.	4.0%	22.2%	?
Nc1nn(-c2ccccc2)c(N)c1N=Nc1ccccc1F	0.953µM*	?	3.55µM*	0.447µM*	0.562µM*	?
COc1cccc(NC(=O)c2nnn(CCc3ccccc3)c2N)c1	15.1µM*	?	?	27.8%	28.3%	?
CCOC(=O)c1ccccc1NC(=O)N1CCCN(S(=O)(=O)c2ccc3c(ccn3CC)c2)CC1	-11.8%	.	.	.	.	.
O=C(CN1CCN(CC(=O)Nc2ccccc2Cc2ccccc2)CC1)Nc1ccccc1Cl	1.7%	-18.6%	.	-1.4%	-2.8%	25.9µM*
O=C1C=C(c2cccc3c2sc2ccccc23)C[C@@H](c2ccc(F)cc2)C1	5.8%	-1.2%	.	-2.7%	-1.5%	13µM*
Cc1cc(NC(=O)COc2ccccc2)n(-c2ccccc2)n1	2.1%	-7.9%	-29.1%	0.7%	17.5%	16.4µM*
CCN(C(=O)C1CCN(S(=O)(=O)c2ccc3c(c2)CCCN3C(C)=O)CC1)c1cccc(C)c1	-2.8%	.	.	.	.	.
CCOc1cc(C(=O)Nc2ccc(-c3nnc4n3CCCCC4)cc2)cc(OCC)c1OCC	-12.1%	.	.	.	.	.
SMILES	FLuc modulator	ELG1 genotox	SMN2 splice up	Rab9 prom act	NPC1 promoter act	ELG1 repair inh
Cc1ccc(CNC(=O)COC(=O)COc2ccc(C#N)cc2)cc1	6.9%	0.7%	.	-0.5%	-2.6%	12.9%
Nc1ncc(S(=O)(=O)NCc2ccccc2F)cn1	-0.7%	.	.	.	.	.
CCCCC(=O)OCc1nc2ccccc2s1	21.3µM*	8.6%	9.7%	15.0%	-0.7%	?
COc1cccc(C=Nc2ccc(N3CCOCC3)cc2)c1O	12µM*	-3.0%	.	15.3%	3.7%	-5.4%
Cc1coc2c(C)c3oc(=O)c(CC(=O)N4CCCCC4)c(C)c3cc12	-7.7%	.	5.2%	.	.	.
O=C(Cn1cnc2c(NCc3ccccc3)ncnc21)NCCc1cc2ccccc2[nH]1	.	-2.7%	.	.	.	-28.6%
CC(=O)Nc1ccc2c(c1)ncn2C	5.3%	5.8%	-31.0%	-3.3%	-0.7%	?
COc1ccc(-c2csc(NC(=O)c3ccc(S(=O)(=O)N4CCc5ccccc5C4)cc3)n2)cc1	0.4%	-2.3%	-48.6%	-20.3%	-12.6%	?
CC(=O)Nc1ccc(N=Cc2c(O)c(C(=O)Nc3ccccc3)cc3ccccc23)cc1	0.675µM*	-3.4%	-8.4%	22.5%	12.5%	?
COc1ccc(OCC(=O)Nc2nonc2NC(=O)COc2ccc(OC)cc2)cc1	1.9µM*	1.8%	13.5%	1.7%	1.1%	9.5%
Cn1cc(C(=O)N/N=C/C(Br)=C/c2ccccc2)ccc1=O	19µM*	12.1%	4.3%[1.84 µM]	3.8%	1.1%	-12.0%
CCCOC(=O)c1cccc(Nc2nc(CCC)cc(=O)[nH]2)c1	-18.8%	.	-34.3%	.	.	.
CC(=C/c1ccc(C(C)C)cc1)/C=N/NC(=O)c1ccncc1	2.69µM*	0.8%	2.5%[1.84 µM]	28.0%	24.8%	?
CCN(CCNCC(O)COc1ccccc1C(C)C)c1cccc(C)c1 (stereo not given)	2.8%	-11.2%	.	-4.0%	0.0%	3.3%
O=C(Nc1ccc(C(=O)N2CCOCC2)cc1)c1ccc([N+](=O)[O-])cc1	-2.6%	-15.0%	.	-1.9%	1.8%	0.9%
CCSc1nnc(NC(=O)CSc2nnc(-c3c[nH]c4ccccc34)n2C)s1	-13.1%	0.0%	6.3%	-0.2%	1.5%	-0.1%
